Data: PubChem BioAssay (NCATS)
A number with no mark means an inactive call. Records with an inconclusive call do not appear. A call without a number means that no potency is given here. The source made the active and inactive calls. Unless noted, calls come from the whole dose curve; as a rule, active = well fitted curve in the direction sought with a large enough effect; inconclusive = small, poorly fitted or top-dose-only effect, or another doubt; inactive = no such curve, though single readings can be large; an effect the other way counts as inactive or inconclusive.

What was measured:
[1] = Cell Viability - Hek293 (AID 427;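 active = compounds whose dose-response curve shows a full or clear partial loss of cell viability, called from curve shape rather than a numeric limit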;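 note: potency is the fitted concentration of half-maximal effect; cells exposed to compound for 40 hours at 37 °C before reading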); details: qHTS
In short: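 qHTS, human embryonic kidney (adenovirus-transformed) cells; 40 hr cpd, 37 °C; CellTiter-Glo ATP luminescence. Norm: DMSO = 0, 100 uM tamoxifen = 100% inhibition. Hill-fit AC50.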

[2] = Cell Viability - HepG2 (AID 433; calls by dose curve;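 note: potency is the fitted concentration of half-maximal effect; cells exposed to compound for 40 hours; potency for ATP loss meaning cytotoxicity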); details: qHTS
In short: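 HepG2 cells, 1500 per well, treated 40 hr at 37 °C in complete medium; viability from intracellular ATP by CellTiter-Glo luminescence. Normalized to DMSO and 100 uM tamoxifen; AC50 from Hill fit of qHTS concentration-response.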

[3] = Cell Viability - H-4-II-E (AID 543); details: H-4-II-E rat hepatoma viability; series mostly up to 92.2 µM;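 note: cells exposed to compound for 40 hours; nearly all actives have a fitted effect of over 35% in size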; note: potency is the fitted concentration of half-maximal effect
In short: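 CellTiter-Glo luminescence (intracellular ATP) measured after 40 h compound exposure at 37 °C in H-4-II-E rat hepatoma cells seeded at 1500/well. Values are AC50s fitted with the standard Hill equation.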

[4] = Cell Viability - SH-SY5Y (AID 544); details: SH-SY5Y neuroblastoma cell viability; series mostly up to 92.2 µM;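 note: cells exposed to compound for 40 hours; nearly all actives have a fitted effect of over 55% in size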
In short: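 Cytotoxicity measured via ATP-dependent luciferase luminescence (CellTiter-Glo) following 40 h, 37 °C exposure of 1500 SH-SY5Y cells per well. Concentration-response data were fitted with the standard Hill equation to give AC50.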

[5] = Cellular Toxicity (caspase-3) SK-N-SH (AID 661); details: SK-N-SH caspase-3 activation, qHTS, DMSO as zero, staurosporine as full; series mostly up to 91.7 µM;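 note: cells exposed to compound for 16 hours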
In short: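 Caspase 3/7 activation was read by luminogenic substrate cleavage after 16 hour treatment of SK-N-SH cells. Signal was scaled between DMSO and 10 uM staurosporine, and concentration-response data were fitted with the Hill equation for AC50.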

[6] = Cellular Toxicity (caspase-3) H-4-II-E (AID 663); details: H-4-II-E rat hepatoma; Potency: caspase-3 activation; series mostly up to 92.2 µM;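 note: cells exposed to compound for 16 hr before readout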
In short: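 Caspase 3/7 activation measured in H-4-II-E cells in complete culture medium after 16 hr treatment at 37 °C, using luciferase-coupled substrate readout; AC50 values come from Hill-equation fits of normalized concentration-response data.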

[7] = Cellular Toxicity (caspase-3) N2a (AID 665); details: N2a cells, luminescence, normalized: DMSO 0%, 10 µM staurosporine 100%; series mostly up to 92.2 µM;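 note: compound exposure lasted 16 h at 37 °C before readout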
In short: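 Caspase-3/7 activation measured as luminescence from Caspase-Glo reagent (1 h, room temperature) after 16 h compound exposure of mouse N2a cells. AC50 values from Hill-equation concentration-response, scaled between DMSO and 10 uM staurosporine.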

[8] = Cellular Toxicity (caspase-3) NIH 3T3 (AID 666); details: NIH 3T3 caspase-3 activation, apoptosis/toxicity, 0% DMSO, 100% is 100 µM tamoxifen; series mostly up to 92.2 µM;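 note: caspase signal read after 16 h compound exposure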
In short: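 Caspase-Glo 3/7 luminescence reported caspase activation in 1000 NIH 3T3 cells/well after 16 h compound exposure at 37 C. DMSO set basal and 100 uM tamoxifen set 100% stimulation; concentration-response modeled with the Hill equation for AC50.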

[9] = MultiTox-Fluor Cytotoxicity Assay - LYMP1-001 - Dead Cells (AID 946); details: LYMP1-001 lymphoblastoid cells, dead-cell protease fluorescence; series mostly up to 92.2 µM
In short: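 Seed 2500 LYMP1-001 cells/well, incubate 5 hr at 37 C; add compound, 16 hr at 37 C; add MultiTox-Fluor reagent, 60 min RT; read dead-cell fluorescence Ex/Em=485/520. Normalize to DMSO and 15 uM tetraoctylammonium bromide.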

[10] = Cell Viability - LYMP1-002 - Assay at 16 hr (AID 948); details: LYMP1-002 lymphoblastoid cell viability; series mostly up to 92.2 µM
In short: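 LYMP1-002 human lymphoblastoid cells, 2500/well, were treated with compounds for 16 hr at 37 C in complete medium. Viability was read as intracellular ATP by CellTiter-Glo luminescence, and AC50 was derived from a Hill fit to concentration-response data.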

[11] = Cell Viability - LYMP1-003 - Assay at 40 hr (AID 964); details: LYMP1-003 lymphoblastoid viability; series mostly up to 92.2 µM; note: nearly all actives have a fitted effect of over 60% in size; note: potency is the fitted concentration of half-maximal effect
In short: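 Viability is taken as cellular ATP, read by CellTiter-Glo luminescence after 40 h of compound exposure at 37 C. Cells: human lymphoblastoid line LYMP1-003 at 2500/well; AC50 values derived by Hill-equation fitting of concentration-response data.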

[12] = Cell Viability - LYMP2-011 (AID 969); details: LYMP2-011 lymphoblastoid cells viability; series mostly up to 92.2 µM; note: nearly all actives have a fitted effect of over 60% in size
In short: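 Cytotoxicity qHTS with ATP content as read-out: lymphoblastoid cells (2500/well) exposed to compound for 24 h at 37 C, then luciferase luminescence measured. Concentration-response data fitted with the standard Hill equation to give AC50.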

[13] = Cell Viability - LYMP2-013 (AID 970); details: LYMP2-013 lymphoblastoid cells viability; series mostly up to 92.2 µM; note: nearly all actives have a fitted effect of over 55% in size
In short: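 qHTS cytotoxicity: ATP-dependent luminescence (CellTiter-Glo, 30 min room temperature) read after 24 h compound exposure at 37 C of 2500 LYMP2-013 lymphoblastoid cells per well. Concentration-response fitted with Hill equation to give AC50.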

[14] = Cell Viability - LYMP2-017 (AID 972); details: LYMP2-017 lymphoblastoid cell viability; series mostly up to 92.2 µM; note: nearly all actives have a fitted effect of over 55% in size
In short: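 CellTiter-Glo luminescence (cellular ATP, 30 min RT) measured cytotoxicity after 24 hr compound treatment at 37 C. Cells were a human lymphoblastoid line, LYMP2-017, plated at 2500/well and incubated 5 hr first; concentration-response fitted with Hill equation for AC50.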

[15] = Cell Viability - LYMP2-007 (AID 979); details: LYMP2-007 lymphoblastoid cell viability; series mostly up to 92.2 µM;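 note: cells exposed to compound for 24 h before reading; nearly all actives have a fitted effect of over 60% in size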
In short: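 AC50 values come from Hill-equation fits of luminescent intracellular ATP (CellTiter-Glo, 30 min, room temperature) following 24 h compound exposure at 37 C. Cells: LYMP2-007 lymphoblastoid line, 2500 per well, in complete culture medium.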

[16] = Cell Viability - LYMP2-010 (AID 981); details: LYMP2-010 lymphoblastoid cell viability, qHTS; series mostly up to 92.2 µM; note: nearly all actives have a fitted effect of over 55% in size
In short: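 CellTiter-Glo ATP luminescence measured cytotoxicity after 24 h compound exposure at 37 C. LYMP2-010 cells were seeded at 2500/well, with tetraoctylammonium bromide as control; concentration-response curves gave AC50 values by the Hill equation.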

[17] = Cell Viability - LYMP2-012 (AID 982); details: LYMP2-012 lymphoblastoid cell viability qHTS; series mostly up to 92.2 µM
[18] = Cell Viability - LYMP2-020 (AID 986); details: series mostly up to 92.2 µM; note: nearly all actives have a fitted effect of over 55% in size
In short: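 Cytotoxicity in qHTS format: luminescent ATP readout from CellTiter-Glo after 24 h compound exposure at 37 C in complete medium. LYMP2-020 lymphoblastoid cells were seeded at 2500/well; concentration-response data fitted to the Hill equation for AC50.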

[19] = Cell Viability - LYMP2-022 (AID 987); details: LYMP2-022 lymphoblastoid cell viability; series mostly up to 92.2 µM; note: nearly all actives have a fitted effect of over 55% in size
In short: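 Cytotoxicity read as decreased cellular ATP (CellTiter-Glo luminescence, 30 min room temperature) after 24 hours compound exposure of 2500 lymphoblastoid LYMP2-022 cells/well at 37 C. Concentration-response data fitted with standard Hill equation for AC50.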

[20] = Cell Viability - LYMP2-024 (AID 988); details: LYMP2-024 lymphoblastoid cell viability; series mostly up to 92.2 µM; note: nearly all actives have a fitted effect of over 60% in size
In short: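 Cytotoxicity was taken as a decrease in ATP (CellTiter-Glo luminescence) after 24 hr compound exposure at 37 C of LYMP2-024 lymphoblastoid cells, 2500 cells/well. Concentration-response data were fitted to the Hill equation to give AC50.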

SMILES	Potency [1]	Potency [2]	Potency [3]	Potency [4]	outcome [5]	Potency [6]	outcome [7]	outcome [8]	Potency [9]	Potency [10]	Potency [11]	Potency [12]	Potency [13]	Potency [14]	Potency [15]	Potency [16]	Potency [17]	Potency [18]	Potency [19]	Potency [20]
ClCCCl	> 92 µM	> 92 µM	inactive	inactive	inactive	inactive	inactive	inactive	inactive	inactive	inactive	inactive	inactive	inactive	inactive	inactive	inactive	inactive	inactive	inactive
Cc1ccccc1C	> 92 µM	> 92 µM	inactive	inactive	inactive	inactive	inactive	inactive	inactive	inactive	inactive	inactive	inactive	inactive	inactive	inactive	inactive	inactive	inactive	inactive
O=NO	> 92 µM	> 92 µM	inactive	inactive	inactive	inactive	inactive	inactive	inactive	inactive	inactive	inactive	inactive	inactive	inactive	inactive	inactive	inactive	inactive	inactive
CC1=CC(C)(C)Nc2ccccc21	> 92 µM	> 92 µM	inactive	inactive	inactive	inactive	inactive	inactive	inactive	inactive	inactive	inactive	inactive	inactive	inactive	inactive	inactive	inactive	inactive	inactive
S=C1NC=NC2N=CNC12 (configuration not stated)	1.03 µM (active)	1.23 µM (active)	0.158 µM (active)	–	inactive	inactive	–	inactive	inactive	–	1.58 µM (active)	inactive	inactive	inactive	inactive	inactive	inactive	inactive	inactive	inactive
O=[N+]([O-])c1cccc(Cl)c1Cl	> 92 µM	> 92 µM	inactive	inactive	inactive	inactive	inactive	inactive	inactive	inactive	inactive	inactive	inactive	inactive	inactive	inactive	inactive	inactive	inactive	inactive
C/C=C\c1ccc(OC)cc1	> 92 µM	> 92 µM	inactive	inactive	inactive	inactive	inactive	inactive	inactive	inactive	inactive	inactive	inactive	inactive	inactive	inactive	inactive	inactive	inactive	inactive
CCC(C)c1ccccc1O (configuration not stated)	> 92 µM	> 92 µM	inactive	inactive	inactive	inactive	inactive	inactive	inactive	inactive	inactive	inactive	inactive	inactive	inactive	inactive	inactive	inactive	inactive	inactive
COC(=O)c1ccc(C=O)cc1	> 92 µM	> 92 µM	inactive	inactive	inactive	inactive	inactive	inactive	inactive	inactive	inactive	inactive	inactive	inactive	inactive	inactive	inactive	inactive	inactive	inactive
O=C(O)CC(C(=O)O)C(CC(=O)O)C(=O)O (configuration not stated)	> 92 µM	> 92 µM	inactive	inactive	inactive	inactive	inactive	inactive	inactive	inactive	inactive	inactive	inactive	inactive	inactive	inactive	inactive	inactive	inactive	inactive
Nc1ccc(S(=O)(=O)O)cc1	> 92 µM	> 92 µM	inactive	inactive	inactive	inactive	inactive	inactive	inactive	inactive	inactive	inactive	inactive	inactive	inactive	inactive	inactive	inactive	inactive	inactive
CC(=O)OC/C=C(\C)CCC=C(C)C	> 92 µM	> 92 µM	inactive	inactive	inactive	inactive	inactive	inactive	inactive	inactive	inactive	inactive	inactive	inactive	inactive	inactive	inactive	inactive	inactive	inactive
COC(=O)CCCCC(=O)OC	> 92 µM	> 92 µM	inactive	inactive	inactive	inactive	inactive	inactive	inactive	inactive	inactive	inactive	inactive	inactive	inactive	inactive	inactive	inactive	inactive	inactive
